Laboratory results taken from ChEMBL document CHEMBL3988442, “University of Dundee, Small-Polar-MMV Screening Library” (2021).

How the values were obtained:
[1] = target: T1, Aspartate--tRNA(Asp/Asn) ligase (Mycobacterium tuberculosis (strain ATCC 25618 / H37Rv)) (UniProt P9WFW3); test: Assay for Asp RNA synthetase-1 from Mycobacterium tuberculosis; type: functional; parameters: scale not given: direction of the effect not stated beside the values; conditions: 30 µM; note: in the data most compounds retested in dose-response had high values
T1 sequence (whole entry): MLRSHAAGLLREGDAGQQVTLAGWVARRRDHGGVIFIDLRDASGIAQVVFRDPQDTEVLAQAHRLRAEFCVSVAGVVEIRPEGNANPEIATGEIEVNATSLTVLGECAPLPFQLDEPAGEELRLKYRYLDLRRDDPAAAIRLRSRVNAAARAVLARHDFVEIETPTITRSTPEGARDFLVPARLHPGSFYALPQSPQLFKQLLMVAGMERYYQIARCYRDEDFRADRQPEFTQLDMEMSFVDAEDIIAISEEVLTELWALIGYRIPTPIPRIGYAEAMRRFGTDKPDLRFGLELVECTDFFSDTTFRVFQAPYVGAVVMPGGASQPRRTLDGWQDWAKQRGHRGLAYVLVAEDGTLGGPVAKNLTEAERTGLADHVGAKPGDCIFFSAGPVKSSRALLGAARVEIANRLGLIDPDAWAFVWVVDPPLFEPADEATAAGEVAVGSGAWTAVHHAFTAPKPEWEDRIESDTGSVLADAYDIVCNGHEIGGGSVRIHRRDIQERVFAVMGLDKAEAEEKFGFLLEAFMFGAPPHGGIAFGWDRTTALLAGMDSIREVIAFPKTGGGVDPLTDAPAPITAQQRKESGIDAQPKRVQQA

[2] = target: Shiga toxin 2 (Escherichia coli O157:H7) (UniProt P09385+P09386); test: E. coli 0.157:H7 Shiga Toxin SOP - stx2 screening assay; type: functional; parameters: scale not given: direction of the effect not stated beside the values; conditions: 30 µM

Structure (SMILES): COc1cc(N2CCCC(c3nccn3Cc3cscn3)C2)nc(N)n1 (centres undefined)
- Percent Effect [1]: -2.33%
- Percent Effect [2]: 14.5%

Structure (SMILES): FC(F)(F)Cn1ccnc1CN1CCOC(Cn2cccn2)C1 (centres undefined)
- Percent Effect [1]: 1.38%
- Percent Effect [2]: 8.38%

Structure (SMILES): O=C(NCCCN1CCOCC1)c1cc(-c2ccco2)[nH]n1
- Percent Effect [1]: -0.98%
- Percent Effect [2]: -21.1%

Structure (SMILES): CC(C)Oc1ncccc1CNC(=O)N1CCC1c1ccccc1 (centres undefined)
- Percent Effect [1]: 0.589%
- Percent Effect [2]: -9.32%

Structure (SMILES): CCC(CO)NC(=O)c1ccc2ccc(N(C)CC3CC3)n2c1 (centres undefined)
- Percent Effect [1]: -2.57%
- Percent Effect [2]: -33%

Structure (SMILES): CS(=O)(=O)N1CCOCC2(CN(Cc3ccsc3)CCO2)C1 (centres undefined)
- Percent Effect [1]: -4.1%
- Percent Effect [2]: 7.57%

Structure (SMILES): O=C1NCC2(CCCN(Cc3ccc(Cl)s3)C2)Oc2ccccc21 (centres undefined)
- Percent Effect [1]: -6.49%
- Percent Effect [2]: -53.7%

Structure (SMILES): COCCN1CC[C@@H]2O[C@@H](COCC(=O)N3CCCC3)CC[C@@H]21
- Percent Effect [1]: -4.13%
- Percent Effect [2]: -8.7%

Structure (SMILES): O=C(c1ccc(F)c(Cl)c1)N1C[C@@H]2CC[C@H](C1)N(Cc1ccccc1)C2
- Percent Effect [1]: 4.06%
- Percent Effect [2]: -25.3%

Structure (SMILES): CCNC(=O)Nc1ccc2c(ccn2CC(=O)N(CC)CC)c1
- Percent Effect [1]: -3.17%
- Percent Effect [2]: 30.4%

Structure (SMILES): COC(=O)C(C)(C)NC(=O)C1CC(=O)N(C)C1 (centres undefined)
- Percent Effect [1]: -1.62%
- Percent Effect [2]: -22.5%

Structure (SMILES): CCCN1CCC(NC(=O)NCCc2nc(CC)c(C)s2)CC1
- Percent Effect [1]: -5.93%
- Percent Effect [2]: 19.2%

Structure (SMILES): O=C(CCc1ccccc1F)NS(=O)(=O)c1ccc2c(c1)OCCCO2
- Percent Effect [1]: 2.29%
- Percent Effect [2]: -13.9%

Structure (SMILES): Cc1nccn1-c1cc(CNC(=O)CCNC(=O)C2CCCC2)ccn1
- Percent Effect [1]: -2.19%
- Percent Effect [2]: 1.23%

Structure (SMILES): O=C(COc1coc(CN2CCCCC2)cc1=O)Nc1ccc(Cl)cc1
- Percent Effect [1]: 3.86%
- Percent Effect [2]: -36.2%

Structure (SMILES): CC(Cc1ccco1)NC(=O)Nc1ccc(N2CCOCC2)nc1 (centres undefined)
- Percent Effect [1]: -3.59%
- Percent Effect [2]: 15%

Structure (SMILES): NC(=O)C1CN(C(=O)Nc2ccccc2SC(F)(F)F)CCO1 (centres undefined)
- Percent Effect [1]: -5.1%
- Percent Effect [2]: -11.7%
